Measured values reported in PubChem BioAssay AID900 (National Center for Advancing Translational Sciences (NCATS), 2007).
“And” between values parts separate entries of the source, which are not always exact repeats. Identical values can stand only once. About 20 (0.03%) of roughly 75,000 compounds were called active. Not shown: some 1% with an inconclusive outcome. Calls follow the shape of the dose curve; as a rule, active = well fitted inhibition curve with a large enough effect; inconclusive = small, poorly fitted or top-dose-only effect; inactive = flat fitted curve, though single readings scatter. Not all results are given here.

target: Caspase-1 (Homo sapiens) (UniProt P29466); experiment: qHTS Assay for Allosteric/Competitive Inhibitors of Caspase-1; conditions: Caspase-1 enzyme, Ac-WEHD-AFC fluorogenic rate; series mostly up to 57.5 µM;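 also: plate controls were vehicle for no effect and no substrate for full effect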
Description: NIH Molecular Libraries Screening Centers Network [MLSCN]
NIH Chemical Genomics Center [NCGC]
PI Name: Dr. James Wells,
Dr. Enrique Perez-Paya, Dr.Janice Williams, Dr. Dennis Wolan, a person
The caspases (Cysteine Aspartyl Protease) comprise a related family of 14 dimeric proteases that are critical mediators of apoptosis (programmed cell death) and inflammation. The caspases represent an important class of drug targets for stroke, ischemia, cancer and inflammatory diseases. […] One goal of this project was to identify compounds that act as allosteric inhibitors via stabilizing the procaspase form of the enzyme. Previous work in Well's laboratory has shown that such allosteric inhibitors can be identified and these act by binding at the dimer interface of enzyme (Hardy, Lam et al., 2004).
The biochemical assay was configured using purified caspase 1 at a high enzyme concentration to promote formation of the homodimers and thus facilitate the identification of allosteric inhibitors. The overall goal was to identify reversible inhibitors with better drug-like properties than the currently available set of aspartyl-containing peptidomimetics that covalently bind the active site. Caspase 1 was assayed using the profluorescent substrate Ac-WEHD-AFC. After initiation of the assay with substrate the plates were rapidly read using an automated robotic system (Kalypsys, Inc.) to maintain consistent timing. A kinetic mode of detection was used where the initial rate was collected (estimated final product formation was ~10%). Compounds were screened as a concentration-titration series that ranged from 57 uM to 0.7 nM. Below is the protocol used for caspase 1.
NCGC Assay Protocol Summary:
Caspase 1 was prepared in buffer (50 mM HEPES pH 7.5, 50 mM KCl, 200 mM NaCl, 10 mM DTT, 0.1% CHAPS) at a concentration of 66.6 nM and 3 uL was dispensed to all wells using black solid Kalypsys 1536-well plates. 20 nL of DMSO containing compounds was added using a pin-tool (Kalypsys Inc.) to columns 5-48. Then 20 nL of DMSO solution from a control plate was added to columns 1-4. Controls were: Column 1, 16 point titration with each concentration in duplicate (1:1 dilutions in DMSO; final starting concentration was 57 uM) of the caspase 1 inhibitor Ac-WEHD-CHO (Alexis Biochemicals); Column 2, a 16 point titration with each concentration in duplicate of the free AFC fluorophore prepared in DMSO (Alexis Biochemicals), final starting was 40 uM; Column 3 neutral (DMSO only) control; Column 4: DMSO alone, to serve as a negative control (no substrate was added). Then 1 uL of 20 uM the substrate Ac-WEHD-AFC (Alexis Biochemicals) prepared in the same buffer was dispensed to all wells except columns 2 and 4 and the plates were immediately transferred (< 1 min) to the Viewlux. The plates were then exposed using 405 nm excitation/520 nm emission filters for 4 sec and read at 20 sec intervals for 3 min. Final enzyme concentration was 50 nM and the final substrate concentration was 5 uM.
Concentration-response curves were fitted to the data calculated from slope of the linear regression of fluorescent intensity versus time (the rate). The concentration-effect curves were then classified based on curve quality (r2), response magnitude and degree of measured activity. […] Inconclusive compounds had appreciable concentration-dependent effects on both the measured rate and the interpolated basal fluorescence intensity at the start of the reaction but where the basal fluorescent intensity was marginal (e.g. < 10-fold). Inconclusive compounds also encompass highly fluorescent compounds (>100-fold increases in fluorescent intensities values relative to controls) where artificial concentration-dependent decreases in the rate occurred at high compound concentrations due to fluorescent interferences.
Keywords: Caspase 1, proteases, profluorescent, MLSMR, MLSCN, NIH Roadmap, qHTS, NCGC

Activity change, negative = inhibition, inactive:
CC(C)N(CCNC(=O)c1ccc(-n2c(=O)c(=O)[nH]c3ccccc32)cc1)C(C)C
Cc1ccccc1CSCC(=O)NC(=O)NC(C)(C)C
O=C(O)CCC(=O)NCc1ccc2[nH]c3c(c2c1)CCCC3
CCn1ncc(C2=NOC(C(=O)Nc3ccccc3C(=O)OC)C2)c1C (stereo not drawn)
CO[C@H]1COC(=O)[C@@H](C)NC(=O)C/C=C\[C@@H](C)[C@H](OC)COC(=O)C/C=C\[C@@H]1C 1.2% [at 11.5 µM]
CO/N=C\[C@@H](C)[C@H](OCc1ccccc1)C(C)C 1.85% [at 11.5 µM]
CC(=O)OCC(=O)C1CCC2C3CCC4=CC(=O)CC[C@@]4(C)C3CC[C@]12C (stereo partly drawn)
CC(C)[C@@H](OCc1ccccc1)[C@H](C)/C=N\OC[C@@H](C)[C@H](OCc1ccccc1)C(C)C -1.54% [at 11.5 µM]
COC(=O)CC1C(C)(C)C(OC(C)=O)C2CC3=C4CC(=O)OC(c5ccoc5)[C@]4(C)CCC3[C@@]1(C)C2=O (stereo partly drawn)
O=C(CSc1nc2ccccc2[nH]1)c1cccs1
CC(=O)Oc1c2c(c3c(c1CC=C(C)C)O[C@@]14C(=CC5CC1C(C)(C)OC4(C/C=C(\C)C(=O)O)C5=O)C3=O)OC(C)(CCC=C(C)C)C=C2 (stereo partly drawn)
Cc1cc(C)cc(C#CC2C=CC(Oc3ccc(C4CCCC4)cc3)C(CO)O2)c1 (stereo not drawn) -0.183% [at 11.5 µM]
Cc1sc2c(c1C)c(=O)n(-c1ccccc1)c1nncn21
CC(C)CN1CCc2nc(-c3ccccc3)c3c(c2C1)COC(C)C3 (stereo not drawn) -0.646% [at 11.5 µM]
C=CCOC(=O)C(C(C)=O)C(NC(=O)OC)c1ccccc1 (stereo not drawn) -2.17% [at 11.5 µM]
COc1c(C(C)C)oc2cc3oc(=O)ccc3cc12
Cc1oc(C)c(C(=O)NCCCC(=O)O)c1C(=O)NCCCC(=O)O
CC(CCC(=O)O)C1CCC2C3C(O)C[C@@H]4CC(O)CC[C@@]4(C)C3CC[C@@]12C (stereo partly drawn)
CN(C)CCc1c[nH]c2ccc(Cn3cncn3)cc12
Nc1ncn(C2OC(CO)C(O)C2O)c(=O)n1 (stereo not drawn)
Cc1occc1C(=O)Nc1nnc(C2CCCCC2)s1
Oc1ccc2c(c1)OCC1c3cc4c(cc3OC21)OCO4 (stereo not drawn)
C#CCC(C(=O)OC)(C(=O)OC)C(C[N+](=O)[O-])c1ccccc1 (stereo not drawn) -0.949% [at 11.5 µM]
O=C(c1cccs1)N1CCN(Cc2ccc3c(c2)OCO3)CC1
C=C[C@](C)(O)CCC1C(=C)CCC2[C@@](C)(CO)CCC[C@@]12C (stereo partly drawn)
C=C1C([C@@]2(C)C(OC(C)=O)CC(=O)O[C@@](C)(COC(C)=O)C2CC(=O)OC)C(OC=O)C(OC(=O)C(O)C(C)CC)[C@]2(C)C(c3ccoc3)CC(=O)C12O (stereo partly drawn)
CSc1ccc(Cl)c(C(=O)OCC(=O)N2CC(C)OC(C)C2)c1 (stereo not drawn)
CC(C)(C)c1ccc(OC2C=CC(C#Cc3ccccc3)OC2CO)cc1 (stereo not drawn) -6.01% [at 11.5 µM]
COc1cccc([C@H]2Oc3ccc(OC)cc3/C(=N\OCC[C@@H]3C=C[C@H](OC(C)=O)[C@H](COC(C)=O)O3)[C@@H]2O)c1 -0.817% [at 11.5 µM]
CC(=O)OCCC(C)C
CCCNC(=O)OC[C@@H]1O[C@H](c2ccccc2)C=C[C@@H]1Oc1ccc(OC)cc1 -0.962% [at 11.5 µM]
CO[C@H]1COC(=O)C/C=C\[C@H](C)COC(=O)[C@@H](OCc2ccccc2)/C=C\[C@@H]1C -1.1% [at 11.5 µM]
C=CCNC(=O)CCCC(=O)NCC=C
Oc1cc(O)c2c(c1)OC(c1ccc(O)c(O)c1)C(O)C2 (stereo not drawn)
Cn1c(=O)n2n(c1=O)[C@H]1[C@H](O)[C@H]3O[C@H]3C(=O)[C@H]1CC2 1.82% [at 11.5 µM]
N#Cc1c(/N=C/N2CCCC2)oc(-c2ccccc2)c1-c1ccccc1
O=C(c1ccc(-n2cnnn2)cc1)N1CCN(C(c2ccccc2)c2ccccc2)CC1
CC(C)CO/N=C1/C[C@@H](O)[C@@H](O)[C@@H]2[C@@H]3C(=O)N(C[C@@H]4CCCO4)C(=O)[C@H]3CC[C@@H]12 -2.12% [at 11.5 µM]
COC(=O)c1ccc(C(NC(=O)OCc2ccccc2)/C(C)=C/[C@@H](C)C(=O)NCc2cc(C)on2)cc1 (stereo partly drawn)
COC(=O)[C@@H]1C[C@@]2(O)[C@H](O)[C@H](O)[C@H](O)C[C@H]2N1Cc1ccc(C)s1
OC(CCl)CCl
CCCn1c(-c2ccc(F)cc2)nc2c(NC3CCN(Cc4ccccc4)C3)nc(C)nc21 (stereo not drawn)
CO[C@@H]1COC(=O)C/C=C\[C@H](C)[C@@H](NS(=O)(=O)c2ccc(C)cc2)COC(=O)C/C=C\[C@@H]1C 2.78% [at 11.5 µM] and -1.73% [at 11.5 µM]
COC(=O)C1=C(N)Oc2cc(C)oc(=O)c2C1c1cccnc1 (stereo not drawn)
COC(=O)C(C(=O)OC)[C@@H]1CCCC(=O)C1 -6.21% [at 11.5 µM]
CO[C@H]1COC(=O)CCC[C@@H](C)[C@H](OC)COC(=O)[C@@H](C)NC(=O)C/C=C\[C@@H]1C -4.01% [at 11.5 µM]
CC(C)C(NC(=O)OCc1ccccc1)C(=O)OCC(=O)N1C(C)CCCC1C (stereo not drawn)
Cc1c(O)cc(O)c2c(=O)c(-c3ccc(O)cc3)coc12
C/C(CCN1CCCCc2nc(C)c(C)cc21)=N\O[C@@H](C)c1cn([C@@H]2COC[C@@H]2O)nn1 -3.82% [at 11.5 µM]
Cc1cc(NC(=O)COn2nnc3ccccc32)no1
CCC1=C(OC(=O)N(CC)CC)N2C(=O)OC(=NCCc3c[nH]c4ccccc34)[C@]2(C)[C@H]2C1=CC[C@H]1C(=O)N(CC)C(=O)[C@H]12
C/C(CCN1CCc2nc(-c3ccccc3)c(-c3ccccc3)cc2C1)=N\O[C@@H](C)c1cn([C@@H]2COC[C@@H]2O)nn1 -2.17% [at 11.5 µM]
CCCN1Cc2cccc(C(=O)NCc3ccccc3)c2C1=O
COC(=O)C1=C(C)N(Cc2ccccc2)C2=C3C(=O)N(c4ccccc4)C(=O)C3[C@@](O)(C(=O)OC)C(=O)N2C1c1ccccc1 (stereo partly drawn) 2.38% [at 11.5 µM]
CCS(=O)(=O)N(C)[C@@H]1c2cc(C#N)ccc2OC(C)(C)[C@H]1O
CC(C)C(N)C(=O)OCCOCn1cnc2c(=O)[nH]c(N)nc21 (stereo not drawn)
CN(CCOc1ccc(CC2SC(=O)NC2=O)cc1)c1ccccn1 (stereo not drawn)
CC(C)C(=O)Nc1cccc(C(=O)Nc2ccc3c(c2)OCO3)c1
O=C(O)C(O)[C@@](O)(Cc1ccc(O)cc1)C(=O)O (stereo partly drawn)
CCOC(=O)C1C(=O)C=C(c2ccc(OC)cc2)CC1c1ccco1 (stereo not drawn)
COc1ccc(/C=C/NC(=O)Cc2ccc(OC)c(OC)c2)cc1 -0.944% [at 11.5 µM] and -1% [at 11.5 µM]
C=CC(=O)c1ccc2ccccc2c1
CC1(C)OC2CO[C@]3(COS(N)(=O)=O)OC(C)(C)OC3C2O1 (stereo partly drawn)
O=C(c1cnccn1)N1CCC2(CCCN(Cc3ccccc3)C2)CC1
CCN1CCCC1CNC(=O)Cn1cnc2ccc(S(=O)(=O)N3CCC(C)CC3)cc2c1=O (stereo not drawn)
CCCCNc1nc(C)nc2c1nc(-c1ccccc1)n2CCCCN(CC)CC
CC1OC(OCC2OC(Oc3c(-c4ccc(O)c(O)c4)oc4cc(O)cc(O)c4c3=O)C(O)C(O)C2O)[C@@H](O)C(O)C1O (stereo partly drawn)
COc1ccc(CCC(=O)c2c(O)cc(OC3OC(CO)C(O)C(O)C3O[C@@H]3OC(C)C(O)C(O)C3O)cc2O)cc1O (stereo partly drawn)
CC(=O)OCC1OC(C#CCCCc2ccccc2)C=CC1OC(C)=O (stereo not drawn) -0.276% [at 11.5 µM] and -3.22% [at 11.5 µM]
CN(C)CCCCNC(=O)c1ccc(Cc2nc3ccccc3[nH]2)cc1
COC(=O)c1ccc(C23CC4(C2)[C@H](CN(Cc2cccnc2)[C@@H]4c2ccccc2)C3c2ccc(Cl)nc2)cc1 (stereo partly drawn)
CN(C)/C=N/c1cc(=O)n(C)c(=O)n1CC1CC1
CS(=O)(=O)N(CC(=O)NCc1ccco1)c1ccc2c(c1)OCO2
CO[C@H]1COC(=O)[C@H](Cc2ccccc2)NC(=O)C/C=C\[C@@H](C)[C@H](OC)COC(=O)C/C=C\[C@@H]1C -1.56% [at 11.5 µM]
O=C1NS(=O)(=O)c2ccccc21
CC1(C)C=CC(=O)[C@]2(C)C1CC(=O)[C@]1(C)C2CC[C@@]2(C)C(c3ccoc3)OC(=O)C3OC321 (stereo partly drawn)
CC(=O)OCC(=O)[C@@]1(O)CCC2C3CCC4=CC(=O)CC[C@]4(C)C3C(=O)C[C@]21C (stereo partly drawn)
COC1[C@H](OC(N)=O)C(O)[C@H](Oc2ccc3c(O)c(NC(=O)c4ccc(O)c(CC=C(C)C)c4)c(=O)oc3c2C)OC1(C)C (stereo partly drawn)
CC(CCO)Nc1nc2c([nH]1)c(=O)n(C)c(=O)n2C (stereo not drawn)
C=CCN(c1ccc(C(N)=O)cc1)S(C)(=O)=O
CCCCNc1nc2c(c(=O)[nH]c(=O)n2C)n1CCOc1ccccc1
CCCc1nc2c(C)cc(-c3nc4ccccc4n3C)cc2n1Cc1ccc(-c2ccccc2C(=O)O)cc1
CCc1c(C)sc(NC(=O)OC)c1C(=O)N1CCOCC1
